The whole screen tested about 360,000 compounds, of which about 2,200 (0.61%) were called active.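 How the source made its calls: active means inhibition above a per-plate cutoff, the plate's mean sample inhibition plus 3 SD (cut at about 24% in these data); inactive means the rest.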 The list comes from a sample in which actives are over-represented; it also holds similar structures and randomly drawn compounds.

A short description of the test: calcium signal blockers in parental CHO-K1 cells – cell-based, Fluo-8 calcium fluorescence, full deck, 1536-well, counter-screen for M1 antagonist project, primary screen (AID 602250).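 Further: 0% = DMSO plus EC80 ATP and 100% = DMSO alone without ATP.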 The conditions noted are these: ATP-induced calcium, Fluo-8 fluorescence, at 3 µM, hits give high values.
As to `CCOC(=O)C1=CC[C@@H](c2ccccc2)N(S(=O)(=O)c2ccc(C)cc2)[C@H]1c1ccc(CC)cc1`, the inhibition is 11.1% (inactive). Turning to `Cc1ccccc1CSCCNC(=O)c1ccc(N(C)S(=O)(=O)c2ccccc2)cc1`, the inhibition was -7.28% (inactive). As to `COc1ccc(C(=O)COC(=O)Cn2cnc3c2c(=O)n(C)c(=O)n3C)c(OC)c1`, the inhibition is -0.99% (inactive).

With `CCCN(CC1COc2ccccc2O1)C(=S)Nc1ccc(C)cc1` (stereo not drawn), the inhibition is -5.53% (inactive). As to `CSc1nccc(NC(=O)c2ccc(C(C)(C)C)cc2)n1`, the inhibition was 24.6% (active).

For the compound `Cc1nc(SCC(=O)NC2CCCC2)[nH]c(=O)c1C`, the inhibition was -8.77% (inactive). The value for `CCOC(=O)N/N=C1\CC(C)S(=O)(=O)c2ccc(Cl)cc21` (stereo not drawn) was -8.64% (inactive); that for `N#CCCN(C(=O)Nc1ccc(Cl)c(Cl)c1)C1CCCCC1` was 5.09% (inactive); that for `CCC(Cc1ccccc1)NC(=O)C1CCCCC1` (stereo not drawn) was 27.9% (active). For the compound `O=C(Nc1ccccc1)c1ccc2nsnc2c1`, the inhibition is 29.9% (active). On to `O=C(NN1C(=O)C2CCCCC2C1=O)c1ccco1` (stereo not drawn), for which the inhibition is -4.97% (inactive).

Consider `O=C1CN(C(=O)COC(=O)c2cnc(Cl)c(Cl)c2)c2ccccc2N1`, for which the inhibition is -25% (inactive).

Regarding `COc1ccc(NS(=O)(=O)c2ccc(Oc3c(C#N)cccc3C#N)cc2)cc1`, the inhibition is 49.1% (active). `Cc1ccc(SCCN2C(=O)NC(C)(C)C2=O)cc1`: the inhibition is -11.7% (inactive).

Turning to `CCc1nnc(NC(=O)CSc2nc(SC)ns2)s1`, the inhibition was -15.7% (inactive). With `COc1ccc(C(=O)N2CCCC(C(=O)c3ccccc3OC)C2)cc1OC` (stereo not drawn), the inhibition was 36.9% (active). As for `CN1OC[C@@H]2CN(C(=O)C(C)(C)C)[C@H](c3ccc(-n4ccnc4)cc3)C[C@@H]21`, the inhibition was 28.2% (active). In the case of `Cc1nn(-c2ccc(F)cc2)c(Cl)c1/C=C(/CCC(=O)O)c1nc2ccccc2s1`, the inhibition was -3.61% (inactive). In the case of `Cn1c(SCC(=O)NC2CCCCC2)nnc1-c1cc2ccccc2o1`, the inhibition is -5.47% (inactive). Regarding `CCC(=O)N1c2ccc(S(=O)(=O)CCC(=O)N3CCN(c4ccccc4)CC3)cc2CC1C` (stereo not drawn), the inhibition is 24.5% (active). To `COc1cc(Cl)ccc1OCc1cc(C(=O)N2CC[C@@H]3CCCC[C@H]3C2)no1` belongs 30.9% (active); to `Cc1ccc(S(=O)(=O)N2CCN(C(=O)c3cccs3)CC2)cc1`, -9.88% (inactive).

Turning to `C=CCSc1nsc(NC(=O)Nc2cccc(C(C)=O)c2)n1`, the inhibition was 24.7% (active).

Turning to `COc1cc(C(=S)NCc2ccccc2)cc(Br)c1O`, the inhibition is -5.75% (inactive). As for `CCNC(=S)NCC`, the inhibition was -17.7% (inactive).

For the compound `CCCCCCN1C[C@@H](O)[C@H](n2cc(COC(=O)c3ccccc3)nn2)C[C@@H]1c1ccc(Cl)cc1`, the inhibition was 0.85% (inactive).

On to `O=S(=O)(Nc1ccccc1)c1ccc(NS(=O)(=O)c2cccs2)cc1`, for which the inhibition was -3.36% (inactive). In the case of `Cc1cc(C)n(CC(=O)Nc2ccc([N+](=O)[O-])cc2)n1`, the inhibition was -4.31% (inactive). Take `CCCCOc1ccc(N(CC(=O)NC(C)C)C(=O)CCC(=O)Nc2ccccn2)cc1`: the inhibition was 23.1% (inactive). For the compound `CCC(=O)N1CCc2cc(S(=O)(=O)CCC(=O)N3CCN(c4ccccc4F)CC3)ccc21`, the inhibition was -5.31% (inactive). Regarding `CCCCN1C(=O)C(=O)N(CC(=O)Nc2cccc(C(C)=O)c2)C1=O`, the inhibition was 10.5% (inactive). Consider `COc1cc(OC)nc(N/N=C(\c2ccccc2)c2ccncc2)n1`, for which the inhibition is -9.28% (inactive). The value for `CCc1ccc2oc(=O)cc(CN3CCCCC3C)c2c1` (stereo not drawn) was -11.8% (inactive); that for `O=C(O)CCCCCCCCc1cn(CN2C(=O)c3ccccc3C2=O)nn1` was 12.6% (inactive). On to `CC1=C(C(=O)N(C)C)CC(CC(=O)NCCN2CCOCC2)C(=O)N1Cc1ccccc1` (stereo not drawn), for which the inhibition is -3.35% (inactive).

With `COc1ccc(-c2cc(C(=O)N(C)Cc3ccc(OC)c(OC)c3OC)c3ccccc3n2)cc1OC`, the inhibition was 26.8% (active). In the case of `Cc1cccc(CSc2nc3c(c(=O)n2C)SCC3)c1`, the inhibition was 27.6% (active). Regarding `CCOC(=O)C1(C)CCCN(C(=O)c2cccc(Cl)c2)C1` (stereo not drawn), the inhibition is -16.1% (inactive). With `COc1ccc(S(=O)(=O)N2CCCCC2)cc1NC(=O)COc1ccccc1`, the inhibition was -8.54% (inactive). On to `O=C(NCCCc1ccccc1)c1cc(COc2c(F)cccc2F)on1`, for which the inhibition was -16.9% (inactive). For `O=C(O)/C=C/c1ccc(S(=O)(=O)N2CCCCCC2)cc1`, the inhibition is -2.18% (inactive). To `CC1(C)CC(=O)c2cnc3nc4ccccc4n3c2C1` belongs -11.2% (inactive); to `CC(=O)N1CCCc2cc(S(=O)(=O)N3CCCC(C(=O)N4CCN(c5cccc(Cl)c5)CC4)C3)ccc21` (stereo not drawn), 30.4% (active). On to `Cc1ccc2nc(NC(=O)CSc3nc(=O)n(CCCN(C)C)c4c3CCC4)sc2c1`, for which the inhibition is -19.7% (inactive).

On to `O=C(c1ccc(N2CCCC2=O)cc1)N1CCN(c2ccc(C(F)(F)F)cc2[N+](=O)[O-])CC1`, for which the inhibition was 44% (active). In the case of `CC(=O)c1cccc(S(=O)(=O)N2CCC(n3nnc4cc(F)ccc43)CC2)c1`, the inhibition was -5.37% (inactive). Regarding `CCNC(=O)c1cc2c(c(-c3cccc(-c4cncnc4)c3)n1)[C@H](CCO)N(C(C)=O)C2`, the inhibition is -11.6% (inactive). For the compound `COc1ccc(Nc2oc(-c3ccccc3Cl)nc2C#N)cc1`, the inhibition was -14.3% (inactive). For the compound `COc1cc(-c2nnc(Cn3cc(C(F)(F)F)ccc3=O)o2)cc(OC)c1OC`, the inhibition is 27.6% (active).

For `O=C(Nc1ccc(OCCO)cc1)c1csc([C@H]2C[C@H](O)[C@@H](CO)O2)n1`, the inhibition is 25.4% (active).

In the case of `C=CCNC(=O)/C=C/c1ccc(C(C)C)cc1`, the inhibition was -7.72% (inactive). Regarding `COc1cc2ccc(C(C)=O)c(O)c2cc1OC`, the inhibition was -2.14% (inactive).

Regarding `Nc1ccccc1C(=O)NC1CCCCNC1=O` (stereo not drawn), the inhibition was -4.31% (inactive). Turning to `NC1=NC2(CCCCC2)N(c2ccc(F)cc2F)C(N)=N1`, the inhibition is 13.8% (inactive). Regarding `CC(C)(C)n1nnnc1C(c1ccc2ncccc2c1)N1CCSCC1` (stereo not drawn), the inhibition is -9.5% (inactive). On to `O=Cc1c(NCCc2cccc(F)c2)c2ccccc2[nH]c1=O`, for which the inhibition is -10.6% (inactive).

Take `CCOC(=O)C1C(=O)C=C(c2ccc(OC)cc2)CC1c1ccco1` (stereo not drawn): the inhibition is -9.22% (inactive).

Regarding `Cc1ccc(NC(=O)Nc2ccc3oc(C)nc3c2)cc1`, the inhibition was -8.85% (inactive).

On to `Cc1ccnc(SC2CC(=O)N(c3ccccc3)C2=O)n1` (stereo not drawn), for which the inhibition was 16.3% (inactive). To `O=C(CN1CCN(S(=O)(=O)c2ccc3ccccc3c2)CC1)NC(=O)NC1CCCCC1` belongs -2.87% (inactive); to `Cc1cccc(NC(=O)c2ccc3nsnc3c2)c1C`, -0.08% (inactive).

Turning to `Cn1c(SCC(=O)NC2CCCCC2)nnc1-c1ccc(N)cc1`, the inhibition is 3.52% (inactive). With `COc1cc(/C=C(\C#N)C(=O)Nc2ccc3ccccc3c2)c([N+](=O)[O-])cc1OC`, the inhibition is 0.2% (inactive).

Regarding `C#CCNC(=O)C[C@@H]1C[C@@]2(C(=O)OCC)CCCC=C2N(Cc2ccco2)C1=O`, the inhibition was -0.85% (inactive).

Regarding `Cc1ccc(C2=C/C(=C\c3cccnc3)C(=O)O2)cc1`, the inhibition was 6.03% (inactive).

For the compound `CCCCSc1[nH]c(=O)c(C(=O)OCC)cc1C#N`, the inhibition was 5.2% (inactive). `CN(C(=O)CN1C(=O)NC(C)(CCc2ccccc2)C1=O)c1ccccc1` (stereo not drawn): the inhibition is -3.27% (inactive). To `Cc1cccc(S(=O)(=O)N(C)C[C@@H]2OCc3cnnn3CCCC(=O)N([C@H](C)CO)C[C@@H]2C)c1` belongs 1.2% (inactive).

In general, inhibition refers to the drop in the measured response relative to a control, in per cent.

For the origin of these results see PubChem BioAssay AID602250 (The Scripps Research Institute Molecular Screening Center, 2012).
